Each compound was assayed against Solute carrier family 2, facilitated glucose transporter member 1 (Homo sapiens) (UniProt P11166) (assay: ST_JUDE_LEISH: Cytotoxicity at 2uM final concentration against transgenic Leishmania Mexicana promastigotes LmGLUT1 that are glucose transport deficient and complemented with the human glucose transporter GLUT1. Activity is measured by DNA content using SYBR green in vitro).
Assay type: functional

Solute carrier family 2, facilitated glucose transporter member 1 (Homo sapiens), sequence (P11166 whole entry): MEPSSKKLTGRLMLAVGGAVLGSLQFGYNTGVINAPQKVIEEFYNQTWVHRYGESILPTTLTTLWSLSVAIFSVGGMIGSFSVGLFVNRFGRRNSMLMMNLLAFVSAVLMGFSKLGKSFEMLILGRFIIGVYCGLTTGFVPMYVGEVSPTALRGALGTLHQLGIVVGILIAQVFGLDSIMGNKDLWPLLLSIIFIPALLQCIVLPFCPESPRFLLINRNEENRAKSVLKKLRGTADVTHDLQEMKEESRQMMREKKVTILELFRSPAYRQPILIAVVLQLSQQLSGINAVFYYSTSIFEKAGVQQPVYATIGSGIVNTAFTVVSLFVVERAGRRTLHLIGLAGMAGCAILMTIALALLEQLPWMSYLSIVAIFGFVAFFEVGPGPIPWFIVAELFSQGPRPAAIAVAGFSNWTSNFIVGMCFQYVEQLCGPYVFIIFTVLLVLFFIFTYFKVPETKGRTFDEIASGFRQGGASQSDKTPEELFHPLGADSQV

Compound	inhibition [%]
COc1ccc2[nH]c(C)cc(=NN=Cc3ccc(Cl)cc3)c2c1	6.05
O=C(NCCCN1CCC(Cc2ccccc2)CC1)c1cc2c(Cl)nc3ccccc3c2s1	0.05
FC(F)(F)c1cc(Nc2ccc(Oc3ccccc3)cc2)c2cc(-c3ccncc3)ccc2n1	-0.25
COc1ccc(-c2ccnc(-c3cccc(-c4ccccn4)n3)c2)cc1	7.03
COc1ccc(Cl)cc1N1CCN(CCCNC(=O)c2ccc(-c3nc4c(C)cccc4[nH]3)s2)CC1	1.19
O=S(=O)(NCCN1CCCC1)c1cccc(-c2cccc(CNCc3ccc(F)cc3)c2)c1	0.2
O=C(NCC1CCC(C(=O)NCCN2CCCCC2)CC1)c1ccc(O)c(-c2ccc(Cl)c(Cl)c2)c1 (stereo not given)	-0.83
O=C(/C=C/c1ccc(Cl)cc1)NCCCCCN1CCC(C(=O)Nc2ccc(Cl)cc2)CC1	-0.92
CC(C)N1CCC(NC(=O)N2CCCN(c3ncnc4cc(-c5ccccc5)sc34)CC2)CC1	2.91
O=C(Nc1cccc(-c2nc3ccccc3[nH]2)c1)c1cccc(NC(=O)c2ccco2)c1	2.33
O=C(Nc1ccc(Cl)cc1)NC1CCN(CCCCCNC(=O)C2CC2c2ccc(Cl)c(Cl)c2)CC1 (stereo not given)	9.93
CC(C)NCc1cc(Nc2ccnc3cc(Cl)ccc23)ccc1O	0.05
CC1CCCCC1N(C)C1CCN(CCCNC(=O)C=Cc2ccc(Cl)cc2Cl)CC1 (stereo not given)	-1.12
COc1ccc(CN2CCC(N3CC(c4ccccc4)(c4ccccc4)OCC3=O)C2)c(O)c1 (stereo not given)	-1.54
Cc1nnsc1C(=O)Nc1cccc(-c2cccc(-c3nc4ccccc4[nH]3)c2)c1	-1.84
CCC(C)NCc1c(O)ccc2c(CNC(C)CC)c(O)ccc12 (stereo not given)	2.24
CC(=O)c1ccc(S(=O)(=O)N2CCC(C(=O)Nc3ccccc3N3CCCC3)CC2)cc1	0.87
Cc1cccc2nc(-c3cccc(-c4cccc(NC(=O)c5ccncc5)c4)c3)[nH]c12	3.32
CCCCCCCn1c2c(c(=N)c3c1CCC3)CCCC2	92
CCOc1ncccc1CN1CCC(N2CCc3cc(NC(=O)c4cc(C)on4)ccc32)C1 (stereo not given)	-0.44

Compound	inhibition [%]
CC(C)(CNCCOc1ccc(Cl)cc1)c1nc(-c2ccnc(N)n2)c(-c2ccc(Cl)c(O)c2)[nH]1	2
CC(C)C[C@H](NC(=O)c1cc2ccccc2s1)C(=O)N[C@H]1CCN(Cc2ccc(I)c(OCCN3CCCC3)c2)C1	-0.35
N=C(N)NCCN(Cc1ccccc1)c1ccccc1	2.42
CCOCCCn1c(=N)c(C(=O)NCc2ccc(OC)cc2)cc2c(=O)n3cccc(C)c3nc21	3.85
CCCCCN1CCC(NC(=O)c2ccc(C(=O)Nc3ccc(C(C)C)cc3)cc2)C1 (stereo not given)	1.74
COc1cccc(-c2cc(-c3ccc(NC(=O)c4ccccc4)cc3)c3c(N)ncnc3n2)c1	-0.77
CN1CCCC(CN2CCN(Cc3cccc(-c4ccc(-c5nc6cc(F)ccc6[nH]5)cc4)c3)CC2)C1 (stereo not given)	2.66
O=C(Nc1ccccc1)N(Cc1cccc(-c2cccc(CNCc3ccc4c(c3)OCO4)c2)c1)C1CCN(Cc2ccccc2)CC1	0.53
Cc1ccc(C)c(Cn2c(N3CCC(C(=O)NCc4cccs4)CC3)nc3ccccc32)c1	3.18
CC(C)CNCc1ccc(-c2ccccc2CNC2CCN(Cc3ccccc3)CC2)cc1	7.04
OCc1c(Cl)cc(Cl)cc1CNCCCNc1nc2ccccc2[nH]1	5.72
O=C(/C=C/c1cccc(Br)c1)NCCCCCN1CCC(c2c[nH]c3ccccc23)CC1	3.71
Cc1ccc(C2CC(=O)CC(c3ccccn3)C2[N+](=O)[O-])cc1 (stereo not given)	-0.44
O=C(Nc1cccc(CN2CCN(Cc3ccc(O)cc3)CC2)c1)c1ccc(Cl)c(Cl)c1	3.5
CCCCCCN1CCCN(Cc2ccc(C(=O)Nc3ccc(CC)cc3)cc2)CC1	11.4
CNC(=O)NC1CCN(Cc2c(-c3cccs3)nc3ccccc3c2C(=O)N[C@@H](C)C2CCCCC2)CC1	-1.53
CCC(ON1C(N)=NC(N)=NC1(C)C)c1ccccc1 (stereo not given)	-1.61
OCCNc1nc(Nc2ccc(F)cc2)nc2ccccc12	3.51
Cc1cccc(CNc2nc(C)cc(N[C@@H](CC(C)C)C(=O)NCc3cccc(F)c3)n2)c1	4.53
CCn1c(-c2nonc2N)nc2c(-c3cccc(Cl)c3)ncc(OCCCNCc3cnc(C)nc3N)c21	0.16
